Measurements published in PubChem BioAssay (NCI).
Compounds without any hit were thinned out: in the full panel of roughly 79,000, 15% have a hit. Active and inactive are the calls of the source. Cut-off read from the data, not from the text of the source: active = growth inhibition above about 70%; inactive = the rest.

Assays:
[1] = NCI Yeast Anticancer Drug Screen. Data for the wt1 strain (AID 149);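 note: 0% = growth of vehicle-treated wt1 cultures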; conditions: S. cerevisiae wt1 strain (SPY 50644) growth inhibition, active compounds read high
In short: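 Readout: yeast growth inhibition, normalised to vehicle controls, in the wt1 strain exposed to test compounds.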

[2] = NCI Yeast Anticancer Drug Screen. Data for the rad50EPP+ strain (AID 151);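 note: 0% = growth of vehicle-treated control cultures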; conditions: S. cerevisiae rad50 mutant strain, active compounds read high
In short: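 Exposing the rad50EPP+ strain to each compound, growth was compared with vehicle-only cultures to give inhibition.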

[3] = NCI Yeast Anticancer Drug Screen. Data for the mgt1 strain (AID 153); conditions: S. cerevisiae mgt1 mutant growth inhibition, active compounds read high
In short: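 Genetically defined yeast (mgt1) treated with compound; inhibition of growth expressed against vehicle-treated controls.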

[4] = NCI Yeast Anticancer Drug Screen. Data for the rad50 strain (AID 155);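 note: 0% = growth of vehicle-only cultures of the same strain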; conditions: S. cerevisiae rad50 strain growth inhibition, active compounds read high
In short: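 Compounds were tested on a yeast strain with an engineered DNA damage repair alteration; the reported value is growth inhibition normalised to vehicle treatment.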

[5] = NCI Yeast Anticancer Drug Screen. Data for the mec2-1 strain (AID 157); conditions: S. cerevisiae mec2-1 strain, active compounds read high
In short: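 Readout is yeast growth inhibition, normalised to vehicle-treated controls, in the mec2-1 strain exposed to compound.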

[6] = NCI Yeast Anticancer Drug Screen. Data for the rad14 strain (AID 159);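 note: 0% = growth of vehicle-treated control cultures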; conditions: S. cerevisiae rad14 strain growth inhibition, active compounds read high
In short: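 Compound-treated yeast with a defined DNA-repair lesion; growth inhibition normalised to vehicle-treated cultures.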

[7] = NCI Yeast Anticancer Drug Screen. Data for the sgs1 mgt1 strain (AID 161);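 note: 0% = growth of cultures given vehicle only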; conditions: S. cerevisiae sgs1 mgt1 strain, active compounds read high
In short: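 Growth of a repair-deficient yeast mutant was monitored after compound treatment and expressed as inhibition relative to vehicle-treated cultures.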

[8] = NCI Yeast Anticancer Drug Screen. Data for the CLN2oe strain (AID 163);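 note: 0% = growth of vehicle-only control cultures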; conditions: S. cerevisiae CLN2oe strain, active compounds read high
In short: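 Values reflect how much compound exposure reduced yeast growth, referenced to vehicle-exposed cells. Assay organism is a strain with a defined genetic change affecting cell-cycle control.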

[9] = NCI Yeast Anticancer Drug Screen. Data for the cln2 rad14 strain (AID 165);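 note: 0% = growth equal to vehicle treated cultures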; conditions: S. cerevisiae cln2 rad14 strain, active compounds read high
In short: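 Relative to vehicle controls, growth inhibition of compound-treated cln2 rad14 yeast was recorded.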

[10] = NCI Yeast Anticancer Drug Screen. Data for the bub3 strain (AID 167); conditions: S. cerevisiae bub3 mutant strain, active compounds read high
In short: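 Growth of a checkpoint-deficient yeast mutant is measured after compound exposure. Values represent inhibition relative to vehicle.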

[11] = NCI Yeast Anticancer Drug Screen. Data for the wt2 strain (AID 169);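 note: 0% = growth of vehicle-treated yeast cultures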; conditions: S. cerevisiae wt2 strain growth inhibition, active compounds read high
In short: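 Values express reduction in yeast growth under compound treatment, referenced to vehicle-treated cells.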

[12] = NCI Yeast Anticancer Drug Screen. Data for the mlh1 strain (AID 171);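 note: 0% = growth of vehicle-treated control cultures of the same strain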; conditions: S. cerevisiae mlh1 strain growth inhibition, active compounds read high
In short: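 Steps: expose the defined-mutant yeast strain to compound; expose a parallel culture to vehicle; measure growth; express compound effect as inhibition relative to the vehicle culture.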

[13] = NCI Yeast Anticancer Drug Screen. Data for the sgs1 strain (AID 173);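 note: 0% = growth of vehicle-only control cultures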; conditions: S. cerevisiae sgs1 mutant, active compounds read high
In short: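 Treat defined-mutant yeast with compound; measure growth; calculate inhibition relative to vehicle-treated cells.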

[14] = NCI Yeast Anticancer Drug Screen. Data for the mlh1 rad18 strain (AID 175); conditions: S. cerevisiae mlh1 rad18 strain growth inhibition, active compounds read high
In short: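 Test agents were incubated with a yeast strain of defined genotype (DNA damage repair defect). Inhibition of growth was derived by comparison with vehicle-exposed cultures.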

[15] = NCI Yeast Anticancer Drug Screen. Data for the rad18 strain (AID 177); conditions: S. cerevisiae rad18 mutant growth inhibition, active compounds read high
In short: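 A genetically defined yeast mutant impaired in DNA damage repair was treated with test compounds, then its growth was measured against cultures receiving vehicle alone.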

[16] = at 5.0 µM (retest, dose inferred, filed as 0.5)
[17] = at 50.0 µM (retest, dose inferred, filed as 5.0)

Measured: growth inhibition

CCCCCCCC/C=C\CCCCCCCCN
inactive: [1]; at 1.2 µM 13% | [1]; at 3.7 µM 17% | [1]; at 11.0 µM 9% | [2]; at 1.2 µM 17% | [2]; at 3.7 µM 21% | [2]; at 11.0 µM 21% | [3]; at 1.2 µM 18% | [3]; at 3.7 µM 30% | [3]; at 11.0 µM 22% | [4]; at 1.2 µM -1% | [4]; at 3.7 µM -7% | [4]; [16] 30% | [4]; at 11.0 µM -15% | [4]; [17] 64% | [5]; at 1.2 µM 1% | [5]; at 3.7 µM 15% | [5]; [16] 45% | [5]; at 11.0 µM -18% | [5]; [17] 30% | [6]; at 1.2 µM -22% | [6]; at 3.7 µM -21% | [6]; at 11.0 µM -19% | [7]; [16] -68% | [8]; at 1.2 µM 17% | [8]; at 3.7 µM 11% | [8]; at 11.0 µM 28% | [9]; [16] 42% | [10]; at 1.2 µM 0% | [10]; at 3.7 µM 14% | [10]; [16] -10% | [10]; at 11.0 µM 14% | [11]; at 1.2 µM -7% | [11]; at 3.7 µM -1% | [11]; at 11.0 µM -24% | [12]; at 1.2 µM -16% | [12]; at 3.7 µM -16% | [12]; at 11.0 µM -17% | [13]; at 1.2 µM -3% | [13]; at 3.7 µM -11% | [13]; at 11.0 µM -15% | [14]; [16] 26% | [14]; [17] 27% | [15]; at 1.2 µM -1% | [15]; at 3.7 µM 7% | [15]; at 11.0 µM -13%
active: [1]; at 33.0 µM 98% | [1]; at 100.0 µM 98% | [2]; at 33.0 µM 96% | [2]; at 100.0 µM 97% | [3]; at 33.0 µM 99% | [3]; at 100.0 µM 98% | [4]; at 33.0 µM 96% | [4]; at 50.0 µM 91.2% | [4]; at 100.0 µM 96% | [5]; at 33.0 µM 98% | [5]; at 50.0 µM 92.5% | [5]; at 100.0 µM 98% | [6]; at 33.0 µM 97% | [6]; at 100.0 µM 97% | [7]; [17] 98% | [7]; at 50.0 µM 93% | [8]; at 33.0 µM 98% | [8]; at 100.0 µM 97% | [9]; [17] 96% | [9]; at 50.0 µM 90% | [10]; at 33.0 µM 97% | [10]; [17] 97% | [10]; at 50.0 µM 91% | [10]; at 100.0 µM 96% | [11]; at 33.0 µM 98% | [11]; at 100.0 µM 97% | [12]; at 33.0 µM 97% | [12]; at 100.0 µM 97% | [13]; at 33.0 µM 97% | [13]; at 100.0 µM 96% | [14]; at 50.0 µM 91.3% | [15]; at 33.0 µM 97% | [15]; at 100.0 µM 97%

O=C1c2ccccc2C(=O)c2sc(Nc3ccccc3Cl)nc21
active: [1]; at 33.0 µM 99% | [1]; at 100.0 µM 98% | [2]; at 11.0 µM 94% | [2]; at 33.0 µM 99% | [2]; at 100.0 µM 98% | [3]; at 11.0 µM 96% | [3]; at 33.0 µM 99% | [3]; at 100.0 µM 98% | [4]; [16] 87% | [4]; at 11.0 µM 78% | [4]; at 33.0 µM 98% | [4]; [17] 99% | [4]; at 50.0 µM 89.6% | [4]; at 100.0 µM 96% | [5]; [16] 97% | [5]; at 11.0 µM 99% | [5]; at 33.0 µM 99% | [5]; [17] 99% | [5]; at 50.0 µM 91.2% | [5]; at 100.0 µM 98% | [6]; at 11.0 µM 96% | [6]; at 33.0 µM 99% | [6]; at 100.0 µM 98% | [7]; [16] 100% | [7]; [17] 100% | [7]; at 50.0 µM 93.7% | [8]; at 11.0 µM 94% | [8]; at 33.0 µM 99% | [8]; at 100.0 µM 98% | [9]; [17] 99% | [9]; at 50.0 µM 91.3% | [10]; [16] 99% | [10]; at 11.0 µM 97% | [10]; at 33.0 µM 99% | [10]; [17] 99% | [10]; at 50.0 µM 90.1% | [10]; at 100.0 µM 97% | [11]; at 3.7 µM 77% | [11]; at 11.0 µM 99% | [11]; at 33.0 µM 99% | [11]; at 100.0 µM 98% | [12]; at 11.0 µM 94% | [12]; at 33.0 µM 99% | [12]; at 100.0 µM 97% | [14]; [16] 96% | [14]; [17] 99% | [14]; at 50.0 µM 85.8% | [15]; at 11.0 µM 83% | [15]; at 33.0 µM 99% | [15]; at 100.0 µM 97%
inactive: [1]; at 1.2 µM -17% | [1]; at 3.7 µM 13% | [1]; at 11.0 µM 58% | [2]; at 1.2 µM -37% | [2]; at 3.7 µM 27% | [3]; at 1.2 µM -13% | [3]; at 3.7 µM 19% | [4]; at 1.2 µM -1% | [4]; at 3.7 µM 13% | [5]; at 1.2 µM -13% | [5]; at 3.7 µM 32% | [6]; at 1.2 µM -19% | [6]; at 3.7 µM 26% | [8]; at 1.2 µM 3% | [8]; at 3.7 µM 47% | [9]; [16] 57% | [10]; at 1.2 µM -4% | [10]; at 3.7 µM 54% | [11]; at 1.2 µM 1% | [12]; at 1.2 µM -30% | [12]; at 3.7 µM -6% | [15]; at 1.2 µM -14% | [15]; at 3.7 µM 25%

CCCCCCCCCC(=O)N(CCC)CCC
active: [1]; at 33.0 µM 79% | [1]; at 100.0 µM 98% | [2]; at 100.0 µM 77% | [3]; at 100.0 µM 96% | [4]; [16] 97% | [4]; [17] 96% | [4]; at 50.0 µM 90.9% | [4]; at 100.0 µM 97% | [5]; [16] 97% | [5]; at 33.0 µM 73% | [5]; [17] 98% | [5]; at 50.0 µM 93.3% | [5]; at 100.0 µM 97% | [6]; at 100.0 µM 97% | [7]; at 50.0 µM 92.9% | [8]; at 100.0 µM 98% | [9]; at 50.0 µM 91.1% | [10]; [17] 73% | [10]; at 50.0 µM 92% | [10]; at 100.0 µM 97% | [11]; at 100.0 µM 97%
inactive: [1]; at 1.2 µM -10% | [1]; at 3.7 µM -10% | [1]; at 11.0 µM -17% | [2]; at 1.2 µM 1% | [2]; at 3.7 µM 9% | [2]; at 11.0 µM 11% | [2]; at 33.0 µM 43% | [3]; at 1.2 µM -14% | [3]; at 3.7 µM -20% | [3]; at 11.0 µM -25% | [3]; at 33.0 µM 0% | [4]; at 1.2 µM 2% | [4]; at 3.7 µM -8% | [4]; at 11.0 µM -2% | [4]; at 33.0 µM 48% | [5]; at 1.2 µM -4% | [5]; at 3.7 µM 1% | [5]; at 11.0 µM -15% | [6]; at 1.2 µM -9% | [6]; at 3.7 µM -6% | [6]; at 11.0 µM -15% | [6]; at 33.0 µM 29% | [7]; [16] -38% | [7]; [17] 56% | [8]; at 1.2 µM 3% | [8]; at 3.7 µM -2% | [8]; at 11.0 µM 0% | [8]; at 33.0 µM 45% | [9]; [16] 48% | [9]; [17] 65% | [10]; at 1.2 µM -29% | [10]; at 3.7 µM -27% | [10]; [16] -7% | [10]; at 11.0 µM -37% | [10]; at 33.0 µM 67% | [11]; at 1.2 µM -5% | [11]; at 3.7 µM -2% | [11]; at 11.0 µM -10% | [11]; at 33.0 µM 49%
